Experimental data reported in PubChem BioAssay (NCI).
About 79,000 compounds went through this panel and 15% of them were active in at least one assay; those are over-represented in the sample as a whole. The source made the active and inactive calls. Rule as the data show it: active = growth inhibition above about 70%; inactive = the rest.

Experiment: NCI Yeast Anticancer Drug Screen. Data for the cln2 rad14 strain (AID 165);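 also: 0% = growth equal to vehicle treated cultures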
Conditions: S. cerevisiae cln2 rad14 strain, at 50.0 µM, active compounds read high
Procedure: Growth inhibition of yeast strains with defined genetic alterations is measured as a screen for potential anti-cancer activity. Selected strains with alterations in DNA damage repair or cell cycle control were exposed to compounds and growth inhibition was measured relative to vehicle treated controls. The strain used in this assay is cln2 rad14

Structure (SMILES) | growth inhibition
C=CC(C)(C)n1cc(C2=C(O)C(=O)C(c3cn(C(C)(C)C=C)c4ccccc34)=C(O)C2=O)c2ccccc21 | 4.7% (inactive)
COc1cc(C(=O)O)c(O)c(C(C)(C)C)c1 | -2.45% (inactive)
CC(=O)NC(CCc1ccc(Cl)c(Cl)c1)c1cccc(O)c(=O)c1 (stereo not given) | 63.7% (inactive)
O=c1[nH]c(=O)c2cc(Cl)cc(Cl)c2[nH]1 | 14% (inactive)
O=C(Nc1c(Cl)cc(Cl)cc1Cl)ON=C1CCCCC1 | 12.9% (inactive)
Cc1cccc(C)c1NC(=S)/N=C\c1c(O)[nH]c(=O)[nH]c1=O | -24.3% (inactive)
NC(=S)N/N=C/c1ccc(OC(=O)COc2ccc(Cl)cc2)cn1 | -1.25% (inactive)
CC1CC(C)S(=O)(=O)C1 (stereo not given) | -14.9% (inactive)
Cc1onc(-c2ccccc2Cl)c1C(=O)Cl | 4.5% (inactive)
Cc1nc(O)cc(=O)[nH]1 | -6.95% (inactive)
O=[N+]([O-])c1c(Cl)ncnc1Cl | -13.4% (inactive)
O=[n+]1ccn([O-])c2ccccc21 | -52.2% (inactive)
S=C=Nc1ccc2ccccc2c1 | 10.6% (inactive)
CC1=CC(=Nc2ccc(N(C)C)cc2)C=C(C)C1=O | -38.1% (inactive)
CN(C)Cc1ccccn1 | -5.75% (inactive)
COC1OC(CO)C(OC)C(O)C1O (stereo not given) | -6.7% (inactive)
Cc1onc(-c2c(F)cccc2Cl)c1-c1ncc(-c2ccc(Br)cc2)o1 | 9.45% (inactive)
BrCc1cccc(C[P+](c2ccccc2)(c2ccccc2)c2ccccc2)c1 | 28.2% (inactive)
O=C(c1cccc(C(=O)c2ccc3c4c(cccc24)C(=O)N(c2ccccc2)C3=O)c1)c1ccc2c3c(cccc13)C(=O)N(c1ccccc1)C2=O | 12.1% (inactive)
ClCC(Cl)[C@@H]1CC2C=CC1C2 (stereo not given in full) | 15.6% (inactive)

Structure (SMILES) | growth inhibition
Cc1cc(C)cc(OCC(=O)O)c1 | -41% (inactive)
O=S(=O)(O)c1cccc2cccnc12 | -14.6% (inactive)
CN1C(=O)NC(c2ccc(Cl)cc2)(c2ccc(Cl)cc2)C1=O | -11.9% (inactive)
CCC(C)C1CCC(O)CC1 (stereo not given) | 21.5% (inactive)
Oc1ccc(CCC2CCNc3ccccc32)cc1 (stereo not given) | -11.7% (inactive)
CC1CN(CCO)CC(C)O1 (stereo not given) | 5% (inactive)
CC(C)N1CC(=O)N2CSCC2C1=O (stereo not given) | -6.85% (inactive)
Cc1cccc2ccccc12 | 24.4% (inactive)
C=CC(=O)OC1CCC(C(C)(C)CC)CC1 (stereo not given) | -22.7% (inactive)
CCNc1ncnc2[nH]ncc12 | -13.8% (inactive)
CCOc1ccc(C(=O)O)cc1 | 4.85% (inactive)
CC1(C)CC(=O)C=C(N)C1 | 14.2% (inactive)
Cn1c(=O)c2nc3c(=O)n(C)c(=O)n(C)c3nc2n(C)c1=O | -6.9% (inactive)
O=C1NC(=O)C(c2ccccc2)O1 (stereo not given) | 14.7% (inactive)
CC(=O)[C@@]1(O)CC[C@H]2[C@@H]3CC[C@@H]4CC(=O)CC[C@]4(C)[C@H]3[C@@H](O)C[C@@]21C | -51.6% (inactive)
CC(=O)Oc1c(Cl)cccc1-c1ccccc1 | 5.4% (inactive)
Cc1cc(Cc2ccccc2)c(O)c(Cc2ccccc2)c1 | 38% (inactive)
CC1(C)OC2C(CO)OC(n3ccc(=O)[nH]c3=O)C2O1 (stereo not given) | -7.3% (inactive)
O=[N+]([O-])c1ccc2[nH]c(=S)n(/C=C(/c3ccc(Cl)cc3Cl)S(=O)(=O)Cc3ccc(Cl)cc3Cl)c2c1 | 23.9% (inactive)
CC(=O)c1ccc(C)cc1 | -2.8% (inactive)
